Source: PubChem BioAssay (National Center for Advancing Translational Sciences (NCATS))
Sampled rows, rich in hits. Any-hit rate of the full collection: about 12%.
HP1b chromo inh: inhibitors of HP1-beta chromodomain binding to methylated histone tails. P83916. Potency, µM (series often up to 114 µM), for inactives: at the highest dose activity change, negative = inhibition, most hits filed as inhibitors. 390,000 tested, 0.56% active. AlphaScreen HP1-beta / biotin-H3K9me3 peptide binding; note: nearly all actives have a fitted effect of over 70% in size
Target sequence (P83916 whole entry, looked up): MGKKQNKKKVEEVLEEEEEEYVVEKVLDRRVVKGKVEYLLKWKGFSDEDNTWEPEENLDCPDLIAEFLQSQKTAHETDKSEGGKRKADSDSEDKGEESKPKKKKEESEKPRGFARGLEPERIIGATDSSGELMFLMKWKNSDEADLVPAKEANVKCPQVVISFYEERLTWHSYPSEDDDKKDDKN
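Compound inhibition of the preformed complex between 50 nM HP1-beta and 50 nM biotinylated H3K9me3 peptide was read by AlphaScreen. Buffer was PBS pH 7.4 with 0.01% Tween-20. Incubations ran 30 min at room temperature, with 10 ug/mL donor/acceptor beads.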
BAZ2B block: inhibitors of human BAZ2B bromodomain; Q9UIF8; AlphaScreen BAZ2B-H3K14Ac peptide displacement; Potency, µM (series often up to 114 µM), inactives show at the highest dose activity change, negative = inhibition, actives largely listed as inhibitors; 360,000 tested, 4.4% active; note: % is set by controls: 0 for no effect and ±100 for the full control effect; nearly all actives have a fitted effect of over 60% in size
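In this displacement format the biotinylated H3(5-23) peptide acetylated at Lys14 serves as ligand at 50 nM, with BAZ2B at 50 nM in PBS pH 7.4 containing 0.01% Tween-20. Donor and acceptor beads are 10 ug/mL final.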
G9a inh: G9a (human) methyltransferase inhibition. G9a H3K9 monomethylation, AlphaScreen, 2 h. Potency, µM (top dose mostly 102 µM), for inactives: top-dose activity, negative = inhibition, actives largely listed as inhibitors. 350,000 tested, 8.8% active. AID 504332; note: % is set by controls: 0 for no effect and ±100 for the full control effect; nearly all actives have a fitted effect of over 75% in size
Target sequence (Q96KQ7 913-1193 limits assumed): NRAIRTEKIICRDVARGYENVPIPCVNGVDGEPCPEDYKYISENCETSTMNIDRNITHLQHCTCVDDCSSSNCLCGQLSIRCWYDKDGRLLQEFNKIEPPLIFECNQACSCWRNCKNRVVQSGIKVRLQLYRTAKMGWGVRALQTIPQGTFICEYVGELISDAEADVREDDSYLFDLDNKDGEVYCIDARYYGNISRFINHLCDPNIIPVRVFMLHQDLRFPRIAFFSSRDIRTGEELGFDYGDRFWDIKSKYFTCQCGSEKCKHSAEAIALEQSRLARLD
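Chemiluminescent proximity detection of H3K9 monomethylation, read after 10 min bead incubation in the dark. Reaction: 20 nM G9a, 500 nM biotin-H3K9 peptide, 20 uM SAM cofactor, 2 h, room temperature, following 15 min enzyme-compound preincubation.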
TDP1 inh: blocks human tyrosyl-DNA phosphodiesterase 1. recombinant TDP1, AlphaScreen DNA substrate cleavage. Potency, µM (highest dose often 130 µM), without a hit: top-dose activity change, negative = inhibition, actives largely listed as inhibitors. 350,000 tested, 0.28% active. AID 485290; note: % is set by controls: 0 for no effect and ±100 for the full control effect; nearly all actives have a fitted effect of over 40% in size
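Signal: AlphaScreen proximity between streptavidin donor and anti-FITC acceptor beads on intact substrate. Reaction: Tdp1 1 nM, substrate 15 nM final, 5 min RT after 15 min compound preincubation.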
Sfp PPTase inh: inhibitors of Bacillus subtilis Sfp phosphopantetheinyl transferase; 310,000 tested, 3.5% active; AID 1490; Biochemical Sfp PPTase activity, qHTS; Potency, µM, for the others: largest response in the series, negative = inhibition, actives largely listed as inhibitors; Q9F4F7;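 note: the enzyme is Sfp with the accession as filed and its product quenches rhodamine fluorescence; 0% = enzyme reaction without inhibitor and -100% = no enzyme wells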
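With Hepes-Na pH 7.6 buffer containing 10 mM MgCl2, Sfp (15 nM) modified BHQ-2-YbbR (12.5 uM) using rhodamine-CoA (5 uM). Two reads 30 minutes apart at 525/598 nm yielded each well's rate.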
JMJD2A Tudor inh: inhibitors of human JMJD2A Tudor domain; AlphaScreen JMJD2A-Tudor / H3K4me3 peptide binding; Potency, µM (titrated, usually from 114 µM), without a hit: at the top dose activity change, negative = inhibition, actives largely listed as inhibitors; AID 504339; O75164; 390,000 tested, 4.4% active; note: % is set by controls: 0 for no effect and ±100 for the full control effect; nearly all actives have a fitted effect of over 50% in size
Numbers without * were called inactive; [ ] = remark or other dose. Calls come from the whole dose curve; as a rule, active = well fitted curve in the direction sought with a large enough effect; inconclusive = small, poorly fitted or top-dose-only effect, or another doubt; inactive = no such curve, though single readings can be large; an effect the other way counts as inactive or inconclusive. Potency is the fitted concentration of half-maximal effect.

What do the screens show for `COc1cccc(OCCOCCNCCO)c1`?
BAZ2B block: 0.9%; G9a inh: 3.3%; TDP1 inh: 2.0%; Sfp PPTase inh: 15.2%

Results for COc1ccc(NC(=S)Nc2cc(-c3ccccc3)[nH]n2)cc1Cl ?
HP1b chromo inh: inconclusive; BAZ2B block: inconclusive; G9a inh: inconclusive; TDP1 inh: 7.4%; Sfp PPTase inh: inconclusive; JMJD2A Tudor inh: 56.2µM*

Results for Cn1cc(S(=O)(=O)N2CCCCCC2)cc1C(=O)NCc1ccc(F)cc1 ?
HP1b chromo inh: 12.2%[57 µM]; BAZ2B block: -8.0%; G9a inh: 16.6%[59 µM]; TDP1 inh: -1.8%; JMJD2A Tudor inh: -18.8%

What do the screens show for `Cc1cccc2sc(N(CCN(C)C)C(=O)c3cc(Cl)sc3Cl)nc12`?
HP1b chromo inh: -13.1%; BAZ2B block: inconclusive; G9a inh: 44.7µM*; TDP1 inh: -7.0%; Sfp PPTase inh: -24.2%; JMJD2A Tudor inh: inconclusive

Results for COc1cc(-c2noc(-c3ccc(NC4CCCCC4)c([N+](=O)[O-])c3)n2)cc(OC)c1OC ?
HP1b chromo inh: 11.9%; BAZ2B block: -0.4%; G9a inh: inconclusive; TDP1 inh: 11.4%; JMJD2A Tudor inh: -23.2%

Results for FC(F)(F)c1ccccc1/C=N/N1CCN(Cc2ccccc2)CC1 ?
HP1b chromo inh: -23.0%; BAZ2B block: 39.8µM*; G9a inh: 7.08µM*; TDP1 inh: -4.6%; Sfp PPTase inh: -18.2%; JMJD2A Tudor inh: 44.7µM*

What do the screens show for `C/C(=N/NS(=O)(=O)c1cccc([N+](=O)[O-])c1)c1ccncc1`?
HP1b chromo inh: 39.1%; BAZ2B block: inconclusive; G9a inh: 35.5µM*; TDP1 inh: 4.3%; Sfp PPTase inh: -17.5%; JMJD2A Tudor inh: -17.9%

What do the screens show for `CN1Cc2sccc2C(c2ccc(O)c(O)c2)C1` (stereo not given)?
G9a inh: 8.44µM*

What do the screens show for `CCOC(=O)c1ccc(NC2SC(=O)N(Cc3cccc(C(=O)O)c3)C2=O)cc1` (stereo not given)?
HP1b chromo inh: 40.8%; BAZ2B block: -4.9%; G9a inh: 2.82µM*; JMJD2A Tudor inh: -21.1%

Results for COc1ccc(-c2csc(Nc3ccccc3)n2)cc1 ?
HP1b chromo inh: inconclusive; BAZ2B block: inconclusive; G9a inh: -0.7%[12.7 µM]; TDP1 inh: 2.7%; Sfp PPTase inh: -3.7%; JMJD2A Tudor inh: -17.9%

How did O=C(O)c1ccccc1OP(=O)(O)O do in these assays?
G9a inh: 0.1%[21.5 µM]; TDP1 inh: 9.0%[56.1 µM]; Sfp PPTase inh: 1.0%

What do the screens show for `Cc1cc(=O)[nH]c(NN=C(CC(C)C)CC(C)C)n1`?
HP1b chromo inh: -0.7%; BAZ2B block: 11.3%; G9a inh: inconclusive; TDP1 inh: -1.4%; Sfp PPTase inh: 56.2µM*; JMJD2A Tudor inh: inconclusive

Results for Cn1cccc1/C=N/N1CCN(c2ccccc2)CC1 ?
HP1b chromo inh: inconclusive; BAZ2B block: 50.1µM*; G9a inh: 31.6µM*; TDP1 inh: 11.9%; Sfp PPTase inh: 28.2µM*; JMJD2A Tudor inh: -10.5%[11.4 µM]

How did CC1=NN(c2ccccc2)C(=O)/C1=C\c1cn(C)c2ccccc12 do in these assays?
HP1b chromo inh: 15.8µM*; BAZ2B block: 3.55µM*; G9a inh: 11.2µM*; TDP1 inh: 11.9%; Sfp PPTase inh: -10.3%; JMJD2A Tudor inh: 8.91µM*

What do the screens show for `O=S(=O)(c1ccccc1)c1nc(-c2ccco2)oc1NCc1ccccc1`?
HP1b chromo inh: 12.7%; BAZ2B block: -37.2%; G9a inh: 35.5µM*; TDP1 inh: 10.1%; Sfp PPTase inh: 3.3%; JMJD2A Tudor inh: -32.7%

How did O=C(Cc1ccsc1)Nc1ccc2c(c1)OCO2 do in these assays?
HP1b chromo inh: 32.7%; BAZ2B block: -20.4%; G9a inh: -0.5%[12.7 µM]; TDP1 inh: -0.1%; JMJD2A Tudor inh: -12.5%

Results for CCC(CO)Oc1cc(NCc2ccccc2F)c2ncn(C(C)C)c2c1 (stereo not given) ?
HP1b chromo inh: -2.7%; BAZ2B block: inconclusive; G9a inh: 18.1%[2.33 µM]; TDP1 inh: 8.3%; JMJD2A Tudor inh: inconclusive

What do the screens show for `O=C(c1ccc(Cl)cc1)[C@@H]1[C@@H]2C(=O)N(c3ccc(Cl)cc3)C(=O)[C@@H]2C2c3ccccc3C=NN21` (stereo not given in full)?
HP1b chromo inh: 24.3%; BAZ2B block: -7.2%; G9a inh: -19.5%[59 µM]; TDP1 inh: 0.0%; Sfp PPTase inh: 27.6%; JMJD2A Tudor inh: -9.0%

Results for CCOc1ccc(CNC(=O)CCn2c(=O)c3cccn3c3cccnc32)cc1 ?
HP1b chromo inh: 16.4%; BAZ2B block: inconclusive; G9a inh: -28.2%[59 µM]; TDP1 inh: -5.1%; JMJD2A Tudor inh: -16.5%

Results for O=S(=O)(CCN1CCCCC1)CCS(=O)(=O)CCN1CCCCC1 ?
HP1b chromo inh: 29.8%; JMJD2A Tudor inh: -0.7%

What do the screens show for `O=C(COC(=O)C1CCN(c2ccc(C(F)(F)F)cn2)CC1)Nc1ccc(F)cc1[N+](=O)[O-]`?
HP1b chromo inh: inconclusive; BAZ2B block: inconclusive; G9a inh: 11.2µM*; TDP1 inh: 6.7%; JMJD2A Tudor inh: inconclusive

How did O=C(NCCNC(=O)c1ccccc1F)c1ccco1 do in these assays?
HP1b chromo inh: 4.0%; BAZ2B block: 9.4%; G9a inh: 25.5%; Sfp PPTase inh: 7.8%; JMJD2A Tudor inh: -3.2%

Results for COc1ccc(C2=NNC(c3cc(Cl)cc4c3OCOC4)C2)c(O)c1 (stereo not given) ?
BAZ2B block: -0.7%; G9a inh: 50.1µM*; TDP1 inh: -1.2%; Sfp PPTase inh: 9.2%

Results for COC(=O)c1cc(S(=O)(=O)N2CCOCC2)ccc1Sc1ccccc1N ?
HP1b chromo inh: 2.0%; BAZ2B block: -7.1%; G9a inh: 20µM*; TDP1 inh: 5.7%; Sfp PPTase inh: -21.2%; JMJD2A Tudor inh: -21.9%

Results for O=C(N/N=C/c1ccccc1O)C(=O)N1CCCCCC1 ?
HP1b chromo inh: 50.9%; BAZ2B block: 79.4µM*; G9a inh: 77.2%; TDP1 inh: 4.6%; Sfp PPTase inh: 23.4%; JMJD2A Tudor inh: inconclusive

How did C[C@H](CO)N1C[C@H](C)[C@H](CN(C)Cc2ccncc2)Oc2ccc(NC(=O)Nc3ccc(C(F)(F)F)cc3)cc2CC1=O do in these assays?
HP1b chromo inh: 29.0%; TDP1 inh: 1.3%; JMJD2A Tudor inh: -25.5%

How did COc1ccc(OC)c(S(=O)(=O)NCc2cccn2Cc2cccc(C)c2)c1 do in these assays?
HP1b chromo inh: -13.0%; BAZ2B block: inconclusive; G9a inh: 8.7%[12.7 µM]; TDP1 inh: 6.2%; JMJD2A Tudor inh: -29.1%
